Assay results from PubChem BioAssay (NCATS).
Values joined by “and” are separate entries in the source; they are usually repeats but may differ in a detail not shown here. Equal entries are not always repeated. Inconclusive results are not listed. Active and inactive are the calls of the source. Calls follow the shape of the dose curve; as a rule, active = well fitted curve in the direction sought with a large enough effect; inconclusive = small, poorly fitted or top-dose-only effect, or another doubt; inactive = no such curve, though single readings can be large; an effect the other way counts as inactive or inconclusive.

Experiment: qHTS of pediatric cancer cell lines to identify multiple opportunities for drug repurposing: Primary screen for Rh30 cells (AID 1347107); also: % is scaled to controls: 0 for no effect and ±100 for the full control effect; nearly all actives have a fitted effect of over 75% in size
Conditions: Rh30 rhabdomyosarcoma viability, CellTiter-Glo luminescence, 48 h; series mostly up to 46 µM; activity change, negative = cytotoxic: at the top concentration
Outline: (§1)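 Viability after 48 h compound treatment at 37C, 500-1,000 cells/well, read as ATP luminescence with CellTiter-Glo. Primary screens used 11-point (MIPE, 0.78 nM-46 µM) or 8-point (NPC, 0.59 nM-46 µM) final concentrations; follow-up screens used 11-point dilutions.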

**Q.** With COC(=O)Nc1nc2ccc(C(=O)c3ccccc3)cc2[nH]1 as the compound, how does the “activity change, negative = cytotoxic” value read?
**A.** 4.8% (inactive)

**Q.** Which “activity change, negative = cytotoxic” value does the source give for CC(C)(C)NC(=O)[C@H]1CC[C@H]2[C@@H]3CC[C@H]4NC(=O)C=C[C@]4(C)[C@H]3CC[C@]12C here?
**A.** 5.07% (inactive)

**Q.** With Nc1nc(N)c2nc(CNc3ccc(C(=O)NC(CCC(=O)O)C(=O)O)cc3)cnc2n1 (stereo not given) as the compound, how does the “activity change, negative = cytotoxic” value read?
**A.** 23.4% (inactive)

Experiment: qHTS of pediatric cancer cell lines to identify multiple opportunities for drug repurposing: Primary screen for Rh41 cells (AID 1347108); also: nearly all actives have a fitted effect of over 70% in size; also: potency is read from the fitted curve at half-maximal effect;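 as to activity change, negative = cytotoxic: luminescence drop marks cytotoxic hits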
Conditions: Rh41 rhabdomyosarcoma viability, CellTiter-Glo luminescence, 48 h; series mostly up to 46 µM; activity change, negative = cytotoxic: at the top concentration
Outline: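 Cells plated at 500-1,000/well in growth medium, compounds added after 5 h. MIPE tested at 11 points (from 0.78 nM), NPC at 8 points (from 0.59 nM). CellTiter-Glo luminescence after 48 h; concentration-response curves from primary screen.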

**Q.** For Cc1ncc([N+](=O)[O-])n1CCO, which Potency is on record?
**A.** inactive

**Q.** For CN1CCCC(n2nc(Cc3ccc(Cl)cc3)c3ccccc3c2=O)CC1 (stereo not given), which “activity change, negative = cytotoxic” value is on record?
**A.** 2.7% (inactive)

**Q.** For Cc1onc(-c2ccccc2Cl)c1C(=O)N[C@@H]1C(=O)N2[C@@H]1SC(C)(C)[C@@H]2C(=O)O, which Potency is on record?
**A.** inactive

**Q.** With NC(=O)c1cccc(N)c1 as the compound, how does the “activity change, negative = cytotoxic” value read?
**A.** 9.56% (inactive)

**Q.** With CCC(=O)O[C@]1(C(=O)SCF)[C@H](C)C[C@H]2[C@@H]3C[C@H](F)C4=CC(=O)C=C[C@]4(C)[C@@]3(F)[C@@H](O)C[C@@]21C as the compound, how does the Potency read?
**A.** inactive

**Q.** For S=P(N1CC1)(N1CC1)N1CC1, which Potency is on record?
**A.** inactive

**Q.** For O=C(NCC1CN(c2ccc(N3CCOCC3=O)cc2)C(=O)O1)c1ccc(Cl)s1 (stereo not given), which Potency is on record?
**A.** inactive

**Q.** Which Potency does the source give for NC1(c2ccc(-c3nc4ccn5c(=O)[nH]nc5c4cc3-c3ccccc3)cc2)CCC1 here?
**A.** 11.8 µM (active)

**Q.** Which Potency does the source give for CS(=O)(=O)c1ccc([C@@H](O)[C@@H](CO)NC(=O)C(Cl)Cl)cc1 here?
**A.** inactive

**Q.** With CC1(C)[C@H](C(=O)O)N2C(=O)C[C@H]2S1(=O)=O as the compound, how does the “activity change, negative = cytotoxic” value read?
**A.** 28.5% (inactive)

**Q.** With CC1=C(C(=O)O)N2C(=O)[C@@H](NC(=O)C(N)c3ccccc3)[C@H]2SC1 (stereo not given in full) as the compound, how does the “activity change, negative = cytotoxic” value read?
**A.** 27.9% (inactive)

**Q.** With CCn1cc(C(=O)O)c(=O)c2cc(F)c(N3CCN(C)CC3)cc21 as the compound, how does the Potency read?
**A.** inactive

**Q.** Which Potency does the source give for NNC(=O)c1ccncc1 here?
**A.** inactive

**Q.** For CCCc1cc(C(N)=S)ccn1, which Potency is on record?
**A.** inactive

**Q.** For CCN(C)C(=O)Oc1cccc([C@H](C)N(C)C)c1, which Potency is on record?
**A.** inactive

**Q.** For O=c1oc2c(O)c(O)cc3c(=O)oc4c(O)c(O)cc1c4c23, which “activity change, negative = cytotoxic” value is on record?
**A.** 14.5% [at 16.1 µM] (inactive)

**Q.** With CC(C)(C)NC(=O)[C@H]1CC[C@H]2[C@@H]3CC[C@H]4NC(=O)C=C[C@]4(C)[C@H]3CC[C@]12C as the compound, how does the “activity change, negative = cytotoxic” value read?
**A.** 1.98% (inactive)

**Q.** With COc1cc2nc(N3CCCN(C)CC3)nc(NC3CCN(Cc4ccccc4)CC3)c2cc1OC as the compound, how does the Potency read?
**A.** 18.7 µM (active)

**Q.** With Nc1nc(N)c2nc(CNc3ccc(C(=O)NC(CCC(=O)O)C(=O)O)cc3)cnc2n1 (stereo not given) as the compound, how does the “activity change, negative = cytotoxic” value read?
**A.** 32.5% (inactive)

**Q.** For CCCCc1oc2ccc(NS(C)(=O)=O)cc2c1C(=O)c1ccc(OCCCN(CCCC)CCCC)cc1, which Potency is on record?
**A.** 23.5 µM (active)

**Q.** With CNNCc1ccc(C(=O)NC(C)C)cc1 as the compound, how does the Potency read?
**A.** inactive

**Q.** For CO[C@@]12[C@H](COC(N)=O)C3=C(C(=O)C(C)=C(N)C3=O)N1C[C@@H]1N[C@@H]12, which Potency is on record?
**A.** 13.3 µM (active) and 11.8 µM (active)

**Q.** With Cc1ccc(S(=O)(=O)N[C@@H](Cc2ccccc2)C(=O)CCl)cc1 as the compound, how does the Potency read?
**A.** 18.7 µM (active)

**Q.** With Oc1c(Cl)cc(Cl)c2cccnc12 as the compound, how does the Potency read?
**A.** 23.5 µM (active)

**Q.** With N[C@@H](Cc1ccc(O)c(O)c1)C(=O)O as the compound, how does the “activity change, negative = cytotoxic” value read?
**A.** 33.8% (inactive)

**Q.** For CNS(=O)(=O)CCc1ccc2[nH]cc(C3CCN(C)CC3)c2c1, which Potency is on record?
**A.** inactive

**Q.** Which Potency does the source give for CNS(=O)(=O)Cc1ccc2[nH]cc(CCN(C)C)c2c1 here?
**A.** inactive

**Q.** For CCCc1nc(C)c2c(=O)[nH]c(-c3cc(S(=O)(=O)N4CCN(CC)CC4)ccc3OCC)nn12, which Potency is on record?
**A.** 14.8 µM (active)

**Q.** With CNC(=O)c1cc(Oc2ccc(NC(=O)Nc3ccc(Cl)c(C(F)(F)F)c3)cc2)ccn1 as the compound, how does the Potency read?
**A.** 18.7 µM (active)

Experiment: qHTS of pediatric cancer cell lines to identify multiple opportunities for drug repurposing: Confirmatory screen for NB1643 cells (AID 1347109); also: nearly all actives have a fitted effect of over 45% in size; also: potency is read from the fitted curve at half-maximal effect;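 as to activity change, negative = cytotoxic: plate controls were DMSO for no effect and bortezomib for full effect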
Conditions: NB1643 neuroblastoma cell viability; series mostly up to 45.9 µM; activity change, negative = cytotoxic: at the top concentration
Outline: as §1

**Q.** For CCC(=O)O[C@]1(C(=O)SCF)[C@H](C)C[C@H]2[C@@H]3C[C@H](F)C4=CC(=O)C=C[C@]4(C)[C@@]3(F)[C@@H](O)C[C@@]21C, which “activity change, negative = cytotoxic” value is on record?
**A.** -10.9% (inactive)

**Q.** With Nc1nc(=S)c2[nH]cnc2[nH]1 as the compound, how does the Potency read?
**A.** 5.85 µM (active) and 4.14 µM (active)

**Q.** For CNCC[C@H](Oc1cccc2ccccc12)c1cccs1, which “activity change, negative = cytotoxic” value is on record?
**A.** -5.29% (inactive)

**Q.** Which Potency does the source give for COc1cc2nc(N3CCCN(C)CC3)nc(NC3CCN(Cc4ccccc4)CC3)c2cc1OC here?
**A.** 20.8 µM (active)

**Q.** Which “activity change, negative = cytotoxic” value does the source give for Nc1nc(N)c2nc(CNc3ccc(C(=O)NC(CCC(=O)O)C(=O)O)cc3)cnc2n1 (stereo not given) here?
**A.** -2.35% (inactive)

**Q.** Which Potency does the source give for CO[C@@]12[C@H](COC(N)=O)C3=C(C(=O)C(C)=C(N)C3=O)N1C[C@@H]1N[C@@H]12 here?
**A.** 1.04 µM (active)

**Q.** With Oc1c(Cl)cc(Cl)c2cccnc12 as the compound, how does the Potency read?
**A.** 18.5 µM (active)

**Q.** Which Potency does the source give for COc1cc(NCc2ccc3nc(N)nc(N)c3c2C)cc(OC)c1OC here?
**A.** 9.27 µM (active)

**Q.** With CCc1c2c(nc3ccc(OC(=O)N4CCC(N5CCCCC5)CC4)cc13)-c1cc3c(c(=O)n1C2)COC(=O)[C@]3(O)CC as the compound, how does the Potency read?
**A.** 2.61 µM (active)

**Q.** For CNS(=O)(=O)CCc1ccc2[nH]cc(C3CCN(C)CC3)c2c1, which “activity change, negative = cytotoxic” value is on record?
**A.** -3.03% (inactive)

**Q.** Which Potency does the source give for CNC(=O)c1cc(Oc2ccc(NC(=O)Nc3ccc(Cl)c(C(F)(F)F)c3)cc2)ccn1 here?
**A.** 20.8 µM (active)

Experiment: qHTS of pediatric cancer cell lines to identify multiple opportunities for drug repurposing: Confirmatory screen for A673 cells (AID 1347110);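 also: cells exposed to compound for 48 h before the viability read; nearly all actives have a fitted effect of over 65% in size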; also: potency is read from the fitted curve at half-maximal effect
Conditions: A673 Ewing sarcoma cell viability; series mostly up to 45.9 µM; activity change, negative = cytotoxicity: at the top concentration; outcome: at the top concentration
Outline: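 Concentration-response curves came straight from titrations: 11 points (0.78 nM to 46 µM) for MIPE and several concentrations (0.59 nM to 46 µM) for NPC in primary, 11 points in follow-up. Readout: ATP luminescence at 48 h.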

**Q.** For CN1CCCC(n2nc(Cc3ccc(Cl)cc3)c3ccccc3c2=O)CC1 (stereo not given), which Potency is on record?
**A.** 9.27 µM (active)

**Q.** For COC(=O)Nc1nc2ccc(C(=O)c3ccccc3)cc2[nH]1, which Potency is on record?
**A.** 1.04 µM (active)

**Q.** Which Potency does the source give for CCC(=O)O[C@]1(C(=O)SCF)[C@H](C)C[C@H]2[C@@H]3C[C@H](F)C4=CC(=O)C=C[C@]4(C)[C@@]3(F)[C@@H](O)C[C@@]21C here?
**A.** 1.04 µM (active)

**Q.** For S=P(N1CC1)(N1CC1)N1CC1, which Potency is on record?
**A.** 0.928 µM (active)

**Q.** With CC1CC2C3CCC4=CC(=O)C=C[C@]4(C)[C@@]3(F)[C@@H](O)C[C@]2(C)[C@@]1(O)C(=O)CO (stereo not given in full) as the compound, how does the Potency read?
**A.** 2.93 µM (active)

**Q.** With CS(=O)(=O)c1ccc([C@@H](O)[C@@H](CO)NC(=O)C(Cl)Cl)cc1 as the compound, how does the “outcome” value read?
**A.** inactive

**Q.** For Nc1nc(=S)c2[nH]cnc2[nH]1, which Potency is on record?
**A.** 2.61 µM (active) and 1.65 µM (active)

**Q.** For CNCC[C@H](Oc1cccc2ccccc12)c1cccs1, which Potency is on record?
**A.** 14.7 µM (active)

**Q.** For COc1cc2nc(N3CCCN(C)CC3)nc(NC3CCN(Cc4ccccc4)CC3)c2cc1OC, which Potency is on record?
**A.** 7.37 µM (active)

**Q.** For Nc1nc(N)c2nc(CNc3ccc(C(=O)NC(CCC(=O)O)C(=O)O)cc3)cnc2n1 (stereo not given), which Potency is on record?
**A.** 1.04 µM (active)

**Q.** With CNNCc1ccc(C(=O)NC(C)C)cc1 as the compound, how does the Potency read?
**A.** 10.4 µM (active)

**Q.** Which Potency does the source give for CO[C@@]12[C@H](COC(N)=O)C3=C(C(=O)C(C)=C(N)C3=O)N1C[C@@H]1N[C@@H]12 here?
**A.** 3.69 µM (active)

**Q.** Which Potency does the source give for Oc1c(Cl)cc(Cl)c2cccnc12 here?
**A.** 8.27 µM (active)

**Q.** With COc1cc(NCc2ccc3nc(N)nc(N)c3c2C)cc(OC)c1OC as the compound, how does the Potency read?
**A.** 3.29 µM (active)

**Q.** With CCc1c2c(nc3ccc(OC(=O)N4CCC(N5CCCCC5)CC4)cc13)-c1cc3c(c(=O)n1C2)COC(=O)[C@]3(O)CC as the compound, how does the Potency read?
**A.** 1.17 µM (active)

**Q.** For CNS(=O)(=O)CCc1ccc2[nH]cc(C3CCN(C)CC3)c2c1, which Potency is on record?
**A.** 3.69 µM (active)

**Q.** With CNC(=O)c1cc(Oc2ccc(NC(=O)Nc3ccc(Cl)c(C(F)(F)F)c3)cc2)ccn1 as the compound, how does the Potency read?
**A.** 23.3 µM (active)
